Results taken from PubChem BioAssay (Tox21).
Inconclusive results are not listed. The source made the active and inactive calls. Unless noted, calls come from the whole dose curve; as a rule, active = well fitted curve in the direction sought with a large enough effect in the repeat runs; inconclusive = weak or mixed curves; inactive = no such curve, though single readings can be large; an effect the other way counts as inactive or inconclusive.

Tests used:
[1] = qHTS assay to identify small molecule agonists of the peroxisome proliferator-activated receptor delta (PPARd) signaling pathway - cell viability counter screen (AID 743211); note: nearly all actives have a fitted effect of over 55% in size
Procedure, shortened: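 Read-out: CellTiter-Glo luminescence, 30 min RT, measured in the same wells as the beta-lactamase reporter. Cells: GeneBLAzer PPAR delta UAS-bla HEK293H, 3000 cells/well, compound exposure 17 h at 37C.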

[2] = target: Peroxisome proliferator-activated receptor delta (Homo sapiens) (UniProt Q03181); experiment: qHTS assay to identify small molecule agonists of the peroxisome proliferator-activated receptor delta (PPARd) signaling pathway (AID 743212; calls by dose curve)
Procedure, shortened: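 Beta-lactamase reporter read by fluorescence (LiveBLAzer B/G FRET, 2 h, room temperature). Test agents, in DMSO, incubated at 37 C with PPARd-bla HEK293H cells.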

[3] = qHTS assay to identify small molecule antagonists of the peroxisome proliferator-activated receptor delta (PPARd) signaling pathway - cell viability counter screen (AID 743213); note: nearly all actives have a fitted effect of over 50% in size
Procedure, shortened: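 HEK293H cells with the PPARd UAS-bla reporter, co-treated 17 h at 37 C with compounds and L165041 (300 nM final), were lysed with CellTiter-Glo. Luminescence indicated viable cell content.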

[4] = qHTS assay to identify small molecule agonists of the farnesoid-X-receptor (FXR) signaling pathway - cell viability counter screen (AID 743218); note: nearly all actives have a fitted effect of over 45% in size
Procedure, shortened: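 Same-well cytotoxicity check on FXR-UAS-bla HEK 293T cells: 5 h attachment, 16 h compound at 37 C, CellTiter-Glo luminescence read at room temperature after 30 min.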

[5] = qHTS assay to identify small molecule antagonists of the farnesoid-X-receptor (FXR) signaling pathway - cell viability counter screen (AID 743221; active = well fitted cell-killing curve with a large enough effect in the repeat runs, not every such curve was filed as active; note: nearly all actives have a fitted effect of over 50% in size)
Procedure, shortened: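 HEK 293T FXR-bla cells, 5 h pre-incubation; compound + CDCA 50 uM final, 16 h, 37 C; beta-lactamase FRET read first, then CellTiter-Glo luminescence, 30 min RT.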

[6] = qHTS assay to identify small molecule agonists of the vitamin D receptor (VDR) signaling pathway - cell viability counter screen (AID 743224); note: series mostly up to about 63 µM; nearly all actives have a fitted effect of over 50% in size
Procedure, shortened: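 Counter screen for cytotoxicity: VDR-bla cells at 2,000 cells/well, 16 h compound exposure, then CellTiter-Glo luminescence after the beta-lactamase measurement.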

[7] = qHTS assay to identify small molecule antagonists of the vitamin D receptor (VDR) signaling pathway - cell viability counter screen (AID 743225); note: nearly all actives have a fitted effect of over 50% in size
Procedure, shortened: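 Viability counter screen run in the same wells as the beta-lactamase reporter assay: HEK 293T VDR-UAS-bla cells, 16 h compound exposure at 37C with 3 nM (final) 1-alpha,25-dihydroxyvitamin D3. CellTiter-Glo luminescence, 30 min, room temperature.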

[8] = qHTS assay to identify small molecule agonists of the NFkB signaling pathway (AID 1159509; active = well fitted curve in the direction sought with a large enough effect in the signal ratio in the repeat runs, not every such curve was filed as active; the % refers to the signal ratio; note: series mostly up to about 61 µM)
Procedure, shortened: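 Beta-lactamase reporter assay run in quantitative high-throughput format on an NF-kB-responsive ME-180 line, with 5 hr compound treatment and a FRET-based blue/green fluorescence readout.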

[9] = qHTS assay to identify small molecule agonists of the NFkB signaling pathway - cell viability counter screen (AID 1159515; calls by dose curve; note: series mostly up to about 61 µM; nearly all actives have a fitted effect of over 55% in size)
Procedure, shortened: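 Counter screen run alongside the NFkB-bla agonist assay: ME-180 reporter cells exposed to compounds for 5 hr, then lysed with CellTiter-Glo in the same wells. Luminescence, read after 30 min, reflects viable cells.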

[10] = qHTS assay to identify small molecule agonists of the endoplasmic reticulum stress response signaling pathway (AID 1159516; active = well fitted activation curve with a large enough effect in the signal ratio in the repeat runs, not every such curve was filed as active; the % refers to the signal ratio)
Procedure, shortened: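 For this screen, HeLa cells stably carrying beta-lactamase under the ER stress response element received test compounds, positive controls or DMSO for 5 hr at 37 C; B/G FRET substrate was then added and dual-wavelength emission recorded.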

[11] = qHTS assay to identify small molecule agonists of the endoplasmic reticulum stress response signaling pathway - cell viability counter screen (AID 1159517; calls by dose curve)
Procedure, shortened: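 Cytotoxicity of test compounds toward ESRE-bla HeLa cells was assessed after 5 hr exposure. The luminescent CellTiter-Glo signal was measured 30 min after reagent addition.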

[12] = qHTS assay to identify small molecule antagonists of the retinoid-related orphan receptor gamma (ROR-gamma) signaling pathway - cell viability counter screen (AID 1159520); note: nearly all actives have a fitted effect of over 50% in size
Procedure, shortened: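 Tet-on ROR gamma CHO cells (1,000/well) were plated 4 hr, given compounds in DMSO for 2 hr at 37 C, then induced with 1 uM final doxycycline for 16 hr. Viability was read as ATP by CellTiter-Glo luminescence after 30 min.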

[13] = target: Nuclear receptor ROR-gamma (Homo sapiens) (UniProt P51449); experiment: qHTS assay to identify small molecule antagonists of the retinoid-related orphan receptor gamma (ROR-gamma) signaling pathway (AID 1159521)
Procedure, shortened: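 Luminescence readout (ONE-Glo, 30 min RT) after 16 h doxycycline induction; loss of signal scored as antagonism. CHO cells with TET-inducible RORγ and RORE-LUC reporter; compounds added 2 h before 1 uM final doxycycline.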

[14] = qHTS assay to identify small molecule agonists of the AP-1 signaling pathway - cell viability counter screen (AID 1159525; calls by dose curve; note: nearly all actives have a fitted effect of over 55% in size)
Procedure, shortened: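 Each titration point was normalised to DMSO and tetra n-octyl ammonium bromide controls. The read was Cell Titer Glo luminescence after 30 min at RT, following 5 h compound exposure of ME-180 AP-1-bla cells at 37 °C.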

[15] = qHTS assay to identify small molecule agonists of the AP-1 signaling pathway (AID 1159526; calls by dose curve)
[16] = target: Vitamin D3 receptor (Homo sapiens) (UniProt P11473); experiment: qHTS assay to identify small molecule agonists of the vitamin D receptor (VDR) signaling pathway (AID 743222; calls by dose curve)
Procedure, shortened: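 Using LiveBLAzer B/G FRET detection, agonism was scored in VDR-bla cells exposed overnight (16 h, 37C) to DMSO-dissolved compounds; substrate incubation was 2 h at room temperature.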

[17] = target: Vitamin D3 receptor (Homo sapiens) (UniProt P11473); experiment: qHTS assay to identify small molecule antagonists of the vitamin D receptor (VDR) signaling pathway (AID 743223; active = well fitted inhibition curve with a large enough effect in the signal ratio in the repeat runs, not every such curve was filed as active; the % refers to the signal ratio)
Procedure, shortened: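 Beta-lactamase reporter read-out: FRET substrate fluorescence after 2 h at room temperature, following 16 h exposure of VDR-bla cells to test compound plus 3 nM (final) 1alpha,25-dihydroxyvitamin D3 agonist at 37C.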

[18] = target: Bile acid receptor (Homo sapiens) (UniProt Q96RI1); experiment: qHTS assay to identify small molecule agonists of the farnesoid-X-receptor (FXR) signaling pathway (AID 743220; active = well fitted activation curve with a large enough effect in the signal ratio in the repeat runs, not every such curve was filed as active; the % refers to the signal ratio)
Procedure, shortened: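 FXR-UAS-bla HEK 293T cells carrying a UAS-driven beta-lactamase reporter were plated for 5 h at 37C/5% CO2, then exposed to DMSO-dissolved Tox21 10K compounds for 16 h at 37C. A LiveBLAzer B/G FRET substrate was loaded for 2 h at room temperature before fluorescence reading.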

[19] = target: Peroxisome proliferator-activated receptor delta (Homo sapiens) (UniProt Q03181); experiment: qHTS assay to identify small molecule antagonists of the peroxisome proliferator-activated receptor delta (PPARd) signaling pathway (AID 743215; active = well fitted inhibition curve with a large enough effect in the signal ratio in the repeat runs, not every such curve was filed as active; the % refers to the signal ratio;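 note: cells stimulated with agonist L165041 at 300 nM final during compound exposure; series mostly up to about 62 µM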)
Procedure, shortened: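 Screen format: qHTS, antagonist mode. HEK293H PPARd-bla cells received compound and 300 nM L165041 (final), 17 h, 37 C. Beta-lactamase detected via FRET substrate fluorescence, 2 h, room temperature.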

[20] = target: Bile acid receptor (Homo sapiens) (UniProt Q96RI1); experiment: qHTS assay to identify small molecule antagonists of the farnesoid-X-receptor (FXR) signaling pathway (AID 743217; active = well fitted inhibition curve with a large enough effect in the signal ratio in the repeat runs, not every such curve was filed as active; the % refers to the signal ratio)
Procedure, shortened: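 Quantitative HTS, beta-lactamase reporter format: FXR-UAS-bla HEK 293T cells co-treated 16 h at 37 °C with compounds and 50 uM final chenodeoxycholic acid, then read by B/G FRET fluorescence.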

Measured: Potency

Chain of Bile acid receptor (Homo sapiens) (Q96RI1 whole entry, looked up): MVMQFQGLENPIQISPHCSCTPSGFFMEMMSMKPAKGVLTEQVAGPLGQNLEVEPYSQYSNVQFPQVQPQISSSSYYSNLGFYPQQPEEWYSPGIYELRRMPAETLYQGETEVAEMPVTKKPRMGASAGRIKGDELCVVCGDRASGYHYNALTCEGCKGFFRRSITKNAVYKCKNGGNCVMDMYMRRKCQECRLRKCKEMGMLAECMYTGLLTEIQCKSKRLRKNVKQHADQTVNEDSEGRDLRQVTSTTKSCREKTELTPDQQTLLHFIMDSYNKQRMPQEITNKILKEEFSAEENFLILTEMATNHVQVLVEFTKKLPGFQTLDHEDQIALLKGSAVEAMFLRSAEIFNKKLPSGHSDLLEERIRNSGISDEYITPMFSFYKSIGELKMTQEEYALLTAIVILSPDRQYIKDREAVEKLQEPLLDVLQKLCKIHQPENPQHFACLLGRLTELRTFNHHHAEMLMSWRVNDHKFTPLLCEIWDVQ
Chain of Peroxisome proliferator-activated receptor delta (Homo sapiens) (Q03181 whole entry, looked up): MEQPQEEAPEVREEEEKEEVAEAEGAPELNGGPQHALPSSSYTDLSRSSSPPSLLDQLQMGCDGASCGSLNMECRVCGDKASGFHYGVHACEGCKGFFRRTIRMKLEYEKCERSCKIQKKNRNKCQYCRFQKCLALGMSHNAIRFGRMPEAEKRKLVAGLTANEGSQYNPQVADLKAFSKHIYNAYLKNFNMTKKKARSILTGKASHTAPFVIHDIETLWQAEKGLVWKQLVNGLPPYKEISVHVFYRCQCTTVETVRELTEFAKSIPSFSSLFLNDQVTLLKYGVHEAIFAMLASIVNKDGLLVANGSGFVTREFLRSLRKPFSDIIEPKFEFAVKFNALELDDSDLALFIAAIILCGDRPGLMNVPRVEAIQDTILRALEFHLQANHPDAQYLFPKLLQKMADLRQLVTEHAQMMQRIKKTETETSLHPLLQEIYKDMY
Chain of Vitamin D3 receptor (Homo sapiens) (P11473 whole entry, looked up): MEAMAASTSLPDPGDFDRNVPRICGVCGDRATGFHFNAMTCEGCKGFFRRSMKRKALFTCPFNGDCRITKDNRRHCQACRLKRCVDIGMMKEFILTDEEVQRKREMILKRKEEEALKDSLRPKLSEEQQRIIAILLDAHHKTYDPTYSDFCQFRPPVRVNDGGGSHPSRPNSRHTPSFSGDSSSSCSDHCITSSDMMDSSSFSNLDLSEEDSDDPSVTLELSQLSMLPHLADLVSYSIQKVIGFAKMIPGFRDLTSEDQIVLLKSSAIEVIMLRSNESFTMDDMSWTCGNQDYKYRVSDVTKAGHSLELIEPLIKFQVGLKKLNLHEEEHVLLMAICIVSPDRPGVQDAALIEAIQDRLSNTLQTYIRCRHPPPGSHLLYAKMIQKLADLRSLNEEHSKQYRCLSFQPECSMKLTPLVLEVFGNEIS

O=S(=O)(O)SSS(=O)(=O)O
not listed: [16] | [17] | [18] | [19] | [20]
inactive: all other assays above

OCCCCCCCl
not listed: [2] | [18] | [19] | [20]
inactive: all other assays above

CNC(=O)C(c1ccccc1)c1ccccc1
not listed: [3] | [19] | [20]
inactive: all other assays above

CCCCCN(CCCOC)C(=O)C(CCC(=O)O)NC(=O)c1ccc(Cl)c(Cl)c1 (stereo not drawn)
not listed: [1] | [4] | [5] | [18] | [20]
inactive: all other assays above

OC[C@@H](O)[C@H](O)[C@@H](O)[C@@H](O)CO
not listed: [2] | [16] | [17] | [18] | [19] | [20]
inactive: all other assays above

CCC1COC(=O)O1 (stereo not drawn)
not listed: [1]
inactive: all other assays above

O=S(=O)(O)CCO
not listed: [16] | [18] | [19] | [20]
inactive: all other assays above

CCC(=O)OCCC(C)CCC=C(C)C (stereo not drawn)
not listed: [5] | [6] | [13] | [16] | [18] | [19] | [20]
inactive: all other assays above

Oc1ccccc1Cc1ccccc1O
not listed: [1] | [5] | [6] | [17] | [18] | [19] | [20]
inactive: all other assays above

CCCCC(C)C(=O)O (stereo not drawn)
not listed: [7] | [14] | [18] | [20]
inactive: all other assays above

O=C(O)c1ccccc1C(=O)OCc1ccccc1
not listed: [5] | [14] | [16] | [17]
inactive: all other assays above

Cc1nc2ccccc2c(=O)o1
not listed: [13] | [16] | [17] | [18] | [20]
inactive: all other assays above

CCOC(=O)C(=O)c1csc(NC=O)n1
not listed: [14] | [16]
inactive: all other assays above
